Measurements as given in PubChem BioAssay (EPA / NIEHS).
Several values for one entry are separate records, joined by “and”; a condition that tells them apart may be missing. Equal values may be shown once. Inconclusive results are not listed. Activity calls are given as the source filed them. How the source made its calls, unless noted: active means hit-call score of the fitted dose curve at least 0.9, where 1 is the maximum; inactive means score below 0.9.

Legend:
[1] = molecular target: Nucleoli Translocation, AR (gene 367) (UniProt P10275); assay: UPITT_HCI_U2OS_AR_TIF2_Nucleoli_Antagonist: University of Pittsburgh U2OS Androgen Receptor-Transcriptional Intermediary Factor 2 (AR-TIF2) Antagonism High Content Imaging Assay for Nucleoli Translocation (AID 2283997; active means hit-call score of the fitted dose curve at least 0.9, where 1 is the maximum)
Procedure, shortened: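 U2OS cells co-expressing red-fluorescent-tagged human AR and green-fluorescent-tagged TIF2, imaged by high-content microscopy for nucleolar red fluorescence. Antagonist mode against DHT; primary screen at 20 uM final (0.2% DMSO).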

[2] = molecular target: Ratio of Nucleoli Translocation and Cytoplasm, AR (gene 367) (UniProt P10275); assay: UPITT_HCI_U2OS_AR_TIF2_Nucleoli_Cytoplasm_Ratio_Antagonist: University of Pittsburgh U2OS Androgen Receptor-Transcriptional Intermediary Factor 2 (AR-TIF2) Antagonism High Content Imaging Assay for Ratio of Nucleoli Translocation and Cytoplasm (AID 2283999; active means hit-call score of the fitted dose curve at least 0.9, where 1 is the maximum;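 further: antagonists lower the DHT-driven ratio of nucleolar to cytoplasmic red signal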)
Procedure, shortened: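 High-content imaging quantifies the red nucleolar:cytoplasmic fluorescence ratio in U2OS cells with AR-RFP and TIF2-GFP. Final concentrations are 20 uM (screen) or 0.195–50 uM (dose response), analysed against DHT as baseline.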

[3] = CCTE_Harrill_HTTr_Viability_MCF7: CCTE's 6-hour Cell Viability Assessment for the High-Throughput Transcriptomics (HTTr) Platform, in MCF-7 cells cultured in DMEM + 10% fetal bovine serum, Harrill Lab (AID 2284010)
Procedure, shortened: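 Viability measured through PI dye exclusion by high-content imaging at 6 h post-dosing.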

[4] = CCTE_Harrill_HTTr_Apoptosis_MCF7: CCTE's 6-hour Apoptosis Assessment for the High-Throughput Transcriptomics (HTTr) Platform, in MCF-7 cells cultured in DMEM + 10% fetal bovine serum, Harrill Lab (AID 2284011)
Procedure, shortened: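 MCF-7 (DMEM + 10% FBS), 384-well; 8-pt dilution series, 6 h chemical exposure; caspase-3/7 activation via CellEvent Caspase 3/7 Green, HCI; bidirectional fit vs DMSO.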

[5] = CCTE_Harrill_HTTr_CellCount_MCF7: CCTE's Cell Proliferation Assessment for the High-Throughput Transcriptomics (HTTr) Platform, Harrill Lab (AID 2284012; active means hit-call score of the fitted dose curve at least 0.9, where 1 is the maximum;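 further: count of Hoechst-stained nuclei per well by high-content imaging in MCF-7 cells; cells exposed to compound for six hours; intended direction is loss of nuclei count meaning fewer cells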)
Procedure, shortened: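 Nuclei counting (Hoechst, high content imaging) in MCF-7 after a 6 h treatment at eight concentrations. Activity fitted bidirectionally, DMSO as negative control.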

[6] = CCTE_Harrill_HTTr_Apoptosis_PRF_DMEM_6hr: (Pilot) CCTE's 6-hour Apoptosis Assessment for the High-Throughput Transcriptomics (HTTr) Platform, in MCF-7 cells cultured phenol red-free DMEM + 10% charcoal-stripped fetal bovine serum, Harrill Lab (AID 2283984)
Procedure, shortened: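 MCF-7 cells in phenol red-free DMEM + 10% charcoal-stripped FBS, eight-point dilution series, 6 h exposure. Caspase-3/7 activation imaged by high-content imaging with CellEvent Caspase 3/7 Green; bidirectional fit versus DMSO baseline.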

[7] = CCTE_Harrill_HTTr_Apoptosis_PRF_DMEM_24hr: (Pilot) CCTE's 24-hour Apoptosis Assessment for the High-Throughput Transcriptomics (HTTr) Platform, in MCF-7 cells cultured in phenol red-free DMEM + 10% charcoal-stripped fetal bovine serum, Harrill Lab (AID 2283986)
Procedure, shortened: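 MCF-7 cells in phenol red-free DMEM with 10% charcoal-stripped FBS, exposed 24 h across an eight-point dilution series. Caspase-3/7 activation imaged with CellEvent Green by high content imaging; bidirectional fitting against DMSO.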

[8] = CCTE_Simmons_MITO_basal_resp_rate: CCTE's HepG2 Seahorse XF Respirometric Screening Assay at Basal Respiratory State, Simmons Lab (AID 2284001); conditions: actives raise or lower the signal
Procedure, shortened: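 HepG2 oxygen consumption on Seahorse XF96 after compound injection, 7 concentrations 125 nM–100 uM final, reads every 6 min over 72 min. Triplicate biological replicates; bidirectional fit vs DMSO; fenpyroximate and 2,4-dinitrophenol controls.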

[9] = CCTE_Simmons_MITO_max_resp_rate: CCTE's HepG2 Seahorse XF Respirometric Screening Assay at Maximal Respiratory State [uncoupled], Simmons Lab (AID 2284002); conditions: actives raise or lower the signal
Procedure, shortened: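 Read-out is oxygen consumption rate at maximal respiration, taken after FCCP uncoupling of compound-treated HepG2 cells. Seven final concentrations from 125 nM to 100 uM were tested, each in three biological replicates.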

[10] = CCTE_Simmons_MITO_inhib_resp_rate: CCTE's HepG2 Seahorse XF Respirometric Screening Assay at Inhibited Respiratory State [full ETC block], Simmons Lab (AID 2284006); conditions: actives raise or lower the signal
Procedure, shortened: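 Inhibited respiration was taken as HepG2 oxygen consumption after rotenone/antimycin A, which followed test-compound and FCCP injections. Chemicals were tested at seven final concentrations from 125 nM to 100 uM. Activity was fitted bidirectionally relative to DMSO.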

DIO1 (gene 1733) = assay: CCTE_GLTED_hDIO1: CCTE's human Deiodinase 1 (DIO1) Inhibition Assay, Great Lakes Toxicology and Ecology Division (GLTED) Lab (AID 2283987; active means hit-call score of the fitted dose curve at least 0.9, where 1 is the maximum;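 further: isolated human DIO1 enzyme in a cell-free setup rather than cells; enzyme activity read as free iodide liberated from substrate via Sandell-Kolthoff colorimetry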)
Procedure, shortened: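 Inhibition of human deiodinase 1 is scored as reduced iodide liberation after a 3 h enzyme–chemical incubation, detected colorimetrically by the Sandell-Kolthoff reaction against DMSO controls.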

[11] = CCTE_Simmons_MITO_viability: CellTiter-Glo Viability Assessment for CCTE's HepG2 Seahorse XF Respirometric Screening Assay [post-hoc], Simmons Lab (AID 2284007; active means hit-call score of the fitted dose curve at least 0.9, where 1 is the maximum)
Procedure, shortened: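 HepG2 cells; test chemical 7 conc. (125 nM–100 uM final) × 90 min; then luminescent ATP detection. DMSO vehicle. Positive control dichlone, 8 conc. from 10 nM to 100 uM final. Loss-of-signal endpoint.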

[12] = CCTE_Shafer_MEA_acute_spike_number: CCTE's Neural Acute Assay for Total Number of Spikes, Shafer Lab (AID 2284008);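 on AC50: curve fitted for decrease in spike count so AC50 reflects inhibitors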
Procedure, shortened: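 Read-out is the total spike count over 40 min, expressed as percent change from each well's own pre-treatment baseline and fitted in the loss direction against DMSO. Rat cortical neurons were exposed at 0.03-40 uM on DIV 13 or 15.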

[13] = CCTE_Shafer_MEA_acute_firing_rate_mean: CCTE's Neural Acute Assay for Mean Firing Rate, Shafer Lab (AID 2284009);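 further: analyzed for loss of signal so actives lower firing rate relative to DMSO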
Procedure, shortened: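 Rat primary cortical neurons on 48-well MEA plates, dosed at 0.03-40 uM on DIV 13 or 15; 40 min spontaneous activity recorded at 37 C before and after compound. Spike rate per electrode averaged per well, expressed as percent change from baseline.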

[14] = CCTE_Shafer_MEA_acute_burst_number: CCTE's Neural Acute Assay for Single-Electrode Bursts, Shafer Lab (AID 2284013)
Procedure, shortened: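 Primary rat cortical neurons on 16-electrode MEA wells, treated on DIV 13 or 15 with compound at 0.03-40 uM. Single-electrode burst count from 40-min recordings at 37 C before and after exposure; percent change from baseline per well, DMSO negative control.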

[15] = CCTE_Shafer_MEA_acute_burst_duration_mean: CCTE's Neural Acute Assay for Mean Burst Duration, Shafer Lab (AID 2284014);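 further: hits are decreases in mean burst duration relative to DMSO controls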
Procedure, shortened: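 Rat primary cortical neurons on 48-well MEA, treated at DIV 13 or 15 with 0.03-40 uM in at least 3 wells. Value is percent change in mean burst duration, comparing 40 min recordings at 37 C before and during exposure.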

[16] = CCTE_Shafer_MEA_acute_interburst_interval_mean: CCTE's Neural Acute Assay for Mean Interburst Interval, Shafer Lab (AID 2284016);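 further: percent change of mean interburst interval versus each well's own pre-dose baseline; curves fitted for decrease in interburst interval relative to DMSO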
Procedure, shortened: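 Percent change in mean single-electrode interburst interval was calculated per well from 40 min recordings before and after compound (0.03-40 uM). Recordings were made at 37 C on rat cortical cultures at DIV 13 or 15, with spikes detected at 8x rms threshold.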

[17] = CCTE_Shafer_MEA_acute_burst_percentage_std: CCTE's Neural Acute Assay for Standard Deviation of Burst Percentage, Shafer Lab (AID 2284018);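 further: fitted in the negative direction so actives lower burst percentage SD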
Procedure, shortened: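 Rat primary cortical neurons on 48-well MEAs, DIV 13 or 15, 37 C. 40-min baseline then 40-min recording with compound (0.03-40 uM); well-level SD of per-electrode burst spike percentage, expressed as percent change from baseline.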

[18] = molecular target: Ratio of Nucleoli Translocation and Cytoplasm, AR (gene 367) (UniProt P10275); assay: UPITT_HCI_U2OS_AR_TIF2_Nucleoli_Cytoplasm_Ratio_Agonist: University of Pittsburgh U2OS Androgen Receptor-Transcriptional Intermediary Factor 2 (AR-TIF2) Agonism High Content Imaging Assay for Ratio of Nucleoli Translocation and Cytoplasm (AID 2284000; active means hit-call score of the fitted dose curve at least 0.9, where 1 is the maximum;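 further: hits raise the red nucleolar to cytoplasm ratio above vehicle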)
Procedure, shortened: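 U2OS cells expressing RFP-tagged human AR and GFP-tagged TIF2; high-content imaging ratio of nucleolar to cytoplasmic red fluorescence, fitted as gain of signal vs DMSO. Single point at 20 uM final (0.2% DMSO); concentration-response 0.195-50 uM final (0.5% DMSO).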

[19] = molecular target: Nucleoli Translocation, AR (gene 367) (UniProt P10275); assay: UPITT_HCI_U2OS_AR_TIF2_Nucleoli_Agonist: University of Pittsburgh U2OS Androgen Receptor-Transcriptional Intermediary Factor 2 (AR-TIF2) Agonism High Content Imaging Assay for Nucleoli Translocation (AID 2283998; active means hit-call score of the fitted dose curve at least 0.9, where 1 is the maximum)
Procedure, shortened: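 Readout is red (AR-RFP) fluorescence localized to nucleoli, measured by high-content imaging and analysed for increase relative to DMSO. Compound series spanned 0.195 to 50 uM final in 0.5% DMSO.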

Measured: AC50

Sequence of Nucleoli Translocation, AR (gene 367) (P10275 whole entry, looked up): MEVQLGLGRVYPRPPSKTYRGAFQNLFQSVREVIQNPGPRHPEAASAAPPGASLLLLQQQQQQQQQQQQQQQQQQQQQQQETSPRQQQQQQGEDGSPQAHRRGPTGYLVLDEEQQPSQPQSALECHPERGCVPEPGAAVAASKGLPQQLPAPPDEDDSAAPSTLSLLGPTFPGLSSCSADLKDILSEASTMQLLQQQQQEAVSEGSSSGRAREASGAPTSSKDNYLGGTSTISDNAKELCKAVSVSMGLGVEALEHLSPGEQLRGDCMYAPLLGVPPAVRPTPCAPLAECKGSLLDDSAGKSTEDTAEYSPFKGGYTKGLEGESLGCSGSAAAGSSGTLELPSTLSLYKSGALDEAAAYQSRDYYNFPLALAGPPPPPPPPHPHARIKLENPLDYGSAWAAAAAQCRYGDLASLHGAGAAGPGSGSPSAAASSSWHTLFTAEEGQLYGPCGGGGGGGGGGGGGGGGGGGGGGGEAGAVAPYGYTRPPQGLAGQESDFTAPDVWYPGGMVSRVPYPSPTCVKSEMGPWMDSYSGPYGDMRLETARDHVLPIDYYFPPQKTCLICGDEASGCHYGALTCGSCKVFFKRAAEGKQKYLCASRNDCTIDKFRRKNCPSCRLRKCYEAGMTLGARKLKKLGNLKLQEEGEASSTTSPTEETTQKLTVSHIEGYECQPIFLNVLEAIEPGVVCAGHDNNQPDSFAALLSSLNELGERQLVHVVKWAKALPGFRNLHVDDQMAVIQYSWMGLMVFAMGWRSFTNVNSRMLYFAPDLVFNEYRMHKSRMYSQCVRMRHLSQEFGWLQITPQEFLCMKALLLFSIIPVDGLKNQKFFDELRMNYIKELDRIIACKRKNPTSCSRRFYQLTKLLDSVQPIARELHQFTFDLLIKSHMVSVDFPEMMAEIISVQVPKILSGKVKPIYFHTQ
Sequence of Ratio of Nucleoli Translocation and Cytoplasm, AR (gene 367) (P10275 whole entry, looked up): as above

CC(=O)S[C@@H]1CC2=CC(=O)CC[C@]2(C)[C@H]2CC[C@@]3(C)[C@@H](CC[C@@]34CCC(=O)O4)[C@H]12
inactive: [1] | [2] | [3] | [4] | [5]

N[C@@H](Cc1cc(I)c(Oc2ccc(O)c(I)c2)c(I)c1)C(=O)O
active: [8] 6.61 µM
inactive: [6] | [7] | [9] | [10] | [3] | [4]

CC(C)CCCCCCc1ccc(O)cc1
active: [7] 77.2 µM | DIO1 (gene 1733) 49.4 µM | [8] 50 µM | [9] 43.8 µM | [12] 6.02 µM | [13] 6.03 µM | [14] 6.34 µM | [16] 7.29 µM | [17] 32.5 µM
inactive: [6] | [10] | [11] | [3] | [4] | [5] | [15]

CCCCOCCOCCOCc1cc2c(cc1CCC)OCO2
inactive: [1] | [2] | [18] | [3] | [4]

N#CSCSc1nc2ccccc2s1
active: [1] 9.92 µM | [19] 13 µM | [2] 32.4 µM | [18] 12.8 µM | [8] 15.1 µM | [9] 22.7 µM | [17] 32.7 µM
inactive: [10] | [11] | [12] | [13] | [3] | [4] | [5] | [14] | [15] | [16]

CC(C)(c1ccc(O)cc1)c1ccc(O)cc1
active: [1] 12.9 µM | [19] 73.3 µM | [18] 86.7 µM | [8] 18.9 µM and 24.7 µM | [9] 37.1 µM and 34.8 µM | [12] 5.7 µM | [13] 5.7 µM | [14] 6.17 µM
inactive: [6] | [7] | [2] | [10] | [3] | [4] | [5] | [16] | [17]

CN(C)C(=O)Nc1ccc(Cl)c(Cl)c1
inactive: [1] | [2] | [3] | [4] | [5]

CCCN(CCC)C(=O)SCC
inactive: [1] | [19] | [18] | [3] | [4] | [5]

c1ccc2[nH]c(-c3cscn3)nc2c1
inactive: [1] | [18] | [3] | [4] | [5]

CCOC(=O)COc1cc(-n2ncc(C(F)(F)F)c(C)c2=O)c(F)cc1Cl
inactive: [19] | [18] | [3] | [4] | [5]

CCSC(=O)N(CC(C)C)CC(C)C
inactive: [1] | [19] | [2] | [18] | [3] | [4]
